High-throughput results (PubChem BioAssay)
Compounds with a hit are over-represented: about 10% of the library has one in this group of screens.
LMNA splice mod – changes lamin A minigene splicing in HeLa cells; Potency, µM (series often up to 46.1 µM), for inactives: at the top dose ratio change, negative = inhibition, usual class: inhibitors; HeLa LMNA splicing GFP/RFP minigene ratio, 48 h; hit rate 0.01% among 200,000; active = well fitted inhibition curve with a large enough effect in the signal ratio, with a control signal flat, not every such curve was filed as active; inconclusive = small, poorly fitted or top-dose-only effect, or effect the other way, or a change in a side signal; the % refers to the signal ratio; note: potency is the fitted concentration of half-maximal effect
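Read-out is the ratio of GFP to DsRed2 object intensity, acquired by 488 nm laser-scanning cytometry on HeLa lamin A-EGFP minigene reporter cells. Compound incubation 48 hrs at 37 °C in Opti-MEM with 2% FBS; DMSO 0.5% final.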
ALDH1A1 block – ALDH1A1 (human) enzyme inhibition. P00352. Purified ALDH1A1, NADH fluorescence, propionaldehyde substrate. Potency, µM (titrated, usually from 75.3 µM), for inactives: top-dose activity, negative = inhibition, usual class: inhibitors. hit rate 7.3% among 220,000. AID 1030;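 note: potency is the fitted concentration of half-maximal effect; plate controls were no enzyme wells and a reference inhibitor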
Target sequence (P00352 whole entry, looked up): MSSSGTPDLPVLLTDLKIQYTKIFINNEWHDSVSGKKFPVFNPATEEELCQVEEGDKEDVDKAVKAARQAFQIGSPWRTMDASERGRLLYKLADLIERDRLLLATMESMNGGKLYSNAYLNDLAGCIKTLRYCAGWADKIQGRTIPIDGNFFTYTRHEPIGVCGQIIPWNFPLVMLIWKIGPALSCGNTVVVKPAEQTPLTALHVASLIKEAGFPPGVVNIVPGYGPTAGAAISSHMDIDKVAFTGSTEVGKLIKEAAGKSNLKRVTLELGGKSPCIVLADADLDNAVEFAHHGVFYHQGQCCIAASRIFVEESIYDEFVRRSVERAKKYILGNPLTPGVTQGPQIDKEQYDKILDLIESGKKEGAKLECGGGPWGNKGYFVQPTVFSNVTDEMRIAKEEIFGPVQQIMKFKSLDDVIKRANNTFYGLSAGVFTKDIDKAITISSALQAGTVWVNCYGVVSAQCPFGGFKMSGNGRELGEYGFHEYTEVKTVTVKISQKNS
HPGD inh – inhibitors of human 15-hydroxyprostaglandin dehydrogenase (HPGD); Potency, µM, for inactives: at the highest dose activity change, negative = inhibition, most hits filed as inhibitors; purified HPGD, NADH fluorescence kinetic, PGE2 substrate; P15428; AID 894; hit rate 4.3% among 150,000; note: potency is the fitted concentration of half-maximal effect
Target sequence (P15428 whole entry, looked up): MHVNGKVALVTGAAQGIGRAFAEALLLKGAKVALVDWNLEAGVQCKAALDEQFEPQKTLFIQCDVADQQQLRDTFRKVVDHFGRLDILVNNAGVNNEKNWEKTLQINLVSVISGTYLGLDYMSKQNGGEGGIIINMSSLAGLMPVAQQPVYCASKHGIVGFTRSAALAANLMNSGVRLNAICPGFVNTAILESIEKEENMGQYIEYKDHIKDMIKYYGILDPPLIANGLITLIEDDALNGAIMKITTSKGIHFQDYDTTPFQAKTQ
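20 nM HPGD preincubated 15 min at room temperature with compound in 50 mM Tris-HCl pH 8, 0.01% Tween 20. Started with 1 mM NAD+ and 30 uM prostaglandin E2; NADH fluorescence (360/450 nm) read 5 times over 30-s intervals, last minus first.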
PNC assembly inh – inhibitors of perinucleolar compartment assembly | PC3M PTB-GFP, PNC prevalence imaging, 16 h; stronger effect = lower value | activity change (PNC), negative = inhibition, % at 10 µM | hit rate 3.1% among 140,000 | AID 2417;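 active = readout at or below -70, meaning at least 70% loss of cells showing the perinucleolar compartment, a nuclear body marking cancer cells; inconclusive = readout between -30 and a set limit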;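 note: plate controls were DMSO wells for no effect and camptothecin positive control wells for full effect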
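PC3M cells stably expressing PTB-GFP, 750–1000 cells/well, treated 16 h at 37 °C with compound (23 nl of library stock), in duplicate. After paraformaldehyde fixation and Hoechst stain, imaged at 20x; PNC prevalence scored by image analysis.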
12-hLO inh – inhibitors of human 12-lipoxygenase (ALOX12) | Potency, µM (series often up to 57.1 µM), for the others: at the top dose activity change, negative = inhibition, usual class: inhibitors | hit rate 0.12% among 150,000 | P18054 | purified 12-hLO, xylenol orange hydroperoxide absorbance; active = well fitted inhibition curve with a large enough effect; inconclusive = small, poorly fitted or top-dose-only effect; note: potency is the fitted concentration of half-maximal effect; nearly all actives have a fitted effect of over 55% in size
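Lipoxygenase turnover measured by absorbance at 573 and 405 nm after Fe-XO development. Human 12hLO 150 nM, arachidonate 40 uM, pH 7.0 Hepes buffer with detergent; 15 min compound preincubation, 30 min reaction.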
The depositor's hits bear a star; [ ] = another dose, or the depositor's remark. Unless noted, calls come from the whole dose curve; as a rule, active = well fitted inhibition curve with a large enough effect (not every such curve was filed as active); inconclusive = small, poorly fitted or top-dose-only effect, or another doubt; inactive = no such curve, though single readings can be large or run the other way. Unless noted, % is set by controls: 0 for no effect and ±100 for the full control effect.

Results for Cc1ccc(-n2nc(C)cc2NC(=O)COc2cc(C)cc3oc(=O)c4c(c23)CCC4)cc1 ?
LMNA splice mod: -2.9%; ALDH1A1 block: inconclusive; HPGD inh: inconclusive; PNC assembly inh: inconclusive; 12-hLO inh: -2.9%

What do the screens show for `COc1ccc(-c2noc(CN3C(=O)c4ccccc4C3=O)n2)cc1`?
LMNA splice mod: -10.1%; ALDH1A1 block: -3.8%; HPGD inh: 20µM*; PNC assembly inh: inconclusive; 12-hLO inh: 1.1%

How did COc1ccc(-c2oc3cc(OC)ccc3c(=O)c2O)cc1 do in these assays?
ALDH1A1 block: inconclusive; HPGD inh: inconclusive; 12-hLO inh: -16.9%

What do the screens show for `[O-][Cl+2]([O-])O`?
ALDH1A1 block: inconclusive; HPGD inh: -7.3%; 12-hLO inh: 1.8%

How did Cc1nn(Cc2ccccc2)c2c1C(c1ccco1)C(C#N)=C(N)O2 (stereo unspecified) do in these assays?
LMNA splice mod: 3.2%; ALDH1A1 block: 28.2µM*; HPGD inh: -17.6%; PNC assembly inh: inconclusive; 12-hLO inh: -2.2%

How did Nc1ccc(S(=O)(=O)c2ccc(NCN3C(=O)NC(=O)C(=O)C3=O)cc2)cc1 do in these assays?
ALDH1A1 block: 9.3%[13.5 µM]; HPGD inh: -18.5%; 12-hLO inh: 1.1%[11.4 µM]

How did C1CNC2NCCNC2N1 (stereo unspecified) do in these assays?
LMNA splice mod: 8.6%; ALDH1A1 block: 8.0%; HPGD inh: -6.3%; PNC assembly inh: -100.0*; 12-hLO inh: -2.5%

How did CC(=O)OC[C@H](N)C(=O)c1ccccc1 do in these assays?
ALDH1A1 block: inconclusive; HPGD inh: -2.3%; 12-hLO inh: 0.1%[0.00818 µM]

Results for S=C1Nc2ccccc2Sc2ccccc21 ?
ALDH1A1 block: 10µM*

Results for COc1ccc(/C=C2/Sc3ccc(C(=O)N4CCc5ccccc5C4)cc3NC2=O)cc1 ?
LMNA splice mod: inconclusive; ALDH1A1 block: -7.5%; HPGD inh: 15.8µM*; PNC assembly inh: 19.8; 12-hLO inh: -2.8%

What do the screens show for `Nc1ccccc1N=Cc1c(O)n(CCC2=CCCCC2)c(=O)[nH]c1=O`?
LMNA splice mod: -4.0%; ALDH1A1 block: 2.82µM*; PNC assembly inh: inconclusive; 12-hLO inh: 1.1%

Results for COc1ccc(C(C)=O)cc1COc1ncnc2ccccc12 ?
LMNA splice mod: -1.9%[46 µM]; ALDH1A1 block: 1.78µM*

How did CC(C)CN(CC(C)C)c1ccc(C=C2C(=O)NC(=S)NC2=O)cc1[N+](=O)[O-] do in these assays?
LMNA splice mod: 12.3%; ALDH1A1 block: 11.2µM*; HPGD inh: 8.91µM*; PNC assembly inh: 4.5; 12-hLO inh: inconclusive

How did O=C(Oc1ccc(S(=O)(=O)F)cc1F)c1ccccc1Cl do in these assays?
ALDH1A1 block: 0.0%[13.5 µM]; HPGD inh: -14.3%; 12-hLO inh: 1.7%[11.4 µM]

Results for C[N+]1([O-])CCC[C@@H]1c1cccnc1 (stereo partly specified) ?
ALDH1A1 block: -1.0%

How did c1csc(-c2nnc(Cc3cccc4ccccc34)o2)c1 do in these assays?
LMNA splice mod: inconclusive; ALDH1A1 block: -3.3%; HPGD inh: 17.8µM*; PNC assembly inh: -22.9; 12-hLO inh: -4.1%

How did OC1(c2ccc(F)cc2)CC2CCC(C1)N2Cc1nnnn1C1CCCC1 (stereo unspecified) do in these assays?
LMNA splice mod: -6.7%; ALDH1A1 block: 2µM*; HPGD inh: -2.1%; PNC assembly inh: -6.6; 12-hLO inh: -5.0%

What do the screens show for `Cc1nn(Cc2ccccc2)c(C)c1C(=O)OCC(=O)Nc1ccccc1SCC#N`?
LMNA splice mod: inconclusive; ALDH1A1 block: 25.1µM*; HPGD inh: -5.0%; PNC assembly inh: 18.7; 12-hLO inh: -6.1%

How did [Cl-].[Cl-].[Hg+2] do in these assays?
LMNA splice mod: inconclusive; ALDH1A1 block: 0.141µM*; HPGD inh: 0.1µM*; 12-hLO inh: 5.01µM*

How did CN1C(=O)C(=Cc2ccccc2Oc2ccc(Cl)cc2)C(=O)N(C)C1=O do in these assays?
LMNA splice mod: inconclusive; ALDH1A1 block: inconclusive; HPGD inh: 25.1µM*; PNC assembly inh: -19.6; 12-hLO inh: 1.4%

How did CN1CCN(c2ccc3nc(-c4ccc5nc(-c6ccc(O)cc6)[nH]c5c4)[nH]c3c2)CC1 do in these assays?
ALDH1A1 block: inconclusive; HPGD inh: inconclusive; 12-hLO inh: 12.2%[11.4 µM]

How did COc1ccc(CN2C(=O)CC(=O)NC2=O)cc1 do in these assays?
LMNA splice mod: 5.3%; ALDH1A1 block: inconclusive; PNC assembly inh: 35.3; 12-hLO inh: -12.0%

What do the screens show for `O=C(NCP(=O)(O)O)c1cccnc1`?
ALDH1A1 block: 7.5%[13.5 µM]; HPGD inh: -3.5%; 12-hLO inh: -3.6%[11.4 µM]

Results for C[C@@H](Cc1cccc(C(F)(F)F)c1)NCCCc1ccccc1 ?
ALDH1A1 block: 1.3%; HPGD inh: -6.6%; 12-hLO inh: -13.0%

How did O=C1NC(=O)N(c2ccccc2F)C(=O)/C1=C/c1ccc(Oc2ccc([N+](=O)[O-])cn2)cc1 do in these assays?
LMNA splice mod: 10.1%[46 µM]; ALDH1A1 block: inconclusive

What do the screens show for `Nn1cnnc1`?
ALDH1A1 block: 12.1%; HPGD inh: -6.8%; 12-hLO inh: -3.4%

How did Cc1ccc2c(c1)C1CN(C)CCC1N2C(=O)c1ccc(Br)o1 (stereo unspecified) do in these assays?
LMNA splice mod: 5.8%; ALDH1A1 block: 22.4µM*; HPGD inh: -16.1%; PNC assembly inh: -17.4; 12-hLO inh: -3.0%

How did CN1C[C@H](C(=O)N[C@@]2(C)O[C@@]3(O)[C@H]4CCCN4C(=O)[C@@H](Cc4ccccc4)N3C2=O)C=C2c3cccc4[nH]cc(c34)C[C@@H]21 do in these assays?
ALDH1A1 block: -12.8%[13.5 µM]; HPGD inh: -6.6%; 12-hLO inh: 0.7%[11.4 µM]

What do the screens show for `CC1=[N+]([O-])C2(N)CCc3nonc3C2(O)C1` (stereo unspecified)?
LMNA splice mod: 6.1%; ALDH1A1 block: 7.08µM*; HPGD inh: -9.5%; PNC assembly inh: 25.3; 12-hLO inh: -3.8%

What do the screens show for `O=C(Cc1ccc(Cl)c(Cl)c1)N1CCCCC1CN1CCCC1` (stereo unspecified)?
LMNA splice mod: -21.7%; ALDH1A1 block: -1.2%; HPGD inh: -9.0%

How did O=C(O)C(Oc1nc(=S)[nH]c(=S)[nH]1)(c1ccc(Cl)cc1)c1ccc(Cl)cc1 do in these assays?
ALDH1A1 block: 3.6%[13.5 µM]; HPGD inh: -5.8%; 12-hLO inh: 4.3%[11.4 µM]

What do the screens show for `COc1ccccc1CCNC1CCC(C(C)(C)C)CC1` (stereo unspecified)?
LMNA splice mod: inconclusive; ALDH1A1 block: inconclusive; PNC assembly inh: -111.9*; 12-hLO inh: inconclusive

Results for Nc1ccc([N+](=O)[O-])cc1N ?
ALDH1A1 block: -0.7%; HPGD inh: -3.0%; 12-hLO inh: -8.7%

What do the screens show for `CC/C(=C(\c1ccccc1)c1ccc(OCCN(C)C)cc1)c1ccc(O)cc1`?
ALDH1A1 block: inconclusive; HPGD inh: -9.7%; 12-hLO inh: -7.9%

What do the screens show for `CC1(C)N=C(N)N=C(N)N1c1cccc(C(=O)Nc2ccc(S(=O)(=O)F)cc2)c1`?
ALDH1A1 block: -1.5%[13.5 µM]; HPGD inh: -3.0%; 12-hLO inh: 7.4%[11.4 µM]

What do the screens show for `CN(C)CC1CSCCC1(O)c1ccccc1` (stereo unspecified)?
LMNA splice mod: -2.0%; ALDH1A1 block: 12.6µM*; HPGD inh: 1.2%; PNC assembly inh: -26.7; 12-hLO inh: -1.4%

How did CC(N=Cc1c(O)[nH]c(=O)[nH]c1=O)c1ccccc1 (stereo unspecified) do in these assays?
LMNA splice mod: inconclusive; ALDH1A1 block: inconclusive; HPGD inh: 28.2µM*; PNC assembly inh: -23.7; 12-hLO inh: -3.0%

What do the screens show for `CC(=O)Nc1ccccc1C(=O)OCc1ccc(C(=O)c2ccccc2)cc1`?
LMNA splice mod: 0.1%; ALDH1A1 block: inconclusive; HPGD inh: 25.1µM*; PNC assembly inh: 10.2; 12-hLO inh: 0.4%

Results for CN(C)CCCNc1c2c(nc3ccc(Cl)cc13)CCCC2 ?
ALDH1A1 block: 6.2%[13.5 µM]; HPGD inh: -3.7%; 12-hLO inh: 0.4%[11.4 µM]
